# About 2,000 (36%) of roughly 5,500 compounds were called active. Roughly 18% stayed inconclusive and do not appear here. Some of the results follow. Values without a mark were called inactive. No stated cut-off is given here; in the data, active means normalized growth mostly below about 0.91 (no sharp cut-off); inconclusive means no clear call, values can overlap the other calls; inactive means mostly above about 0.92.
# Experiment: chemical genetic growth profiling, strain panel (AID 1159580);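 further: tested at 20 µM; growth read once vehicle control cultures reached saturation at 30 °C; 1 = growth at the plate median or of vehicle wells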
# Details: S. cerevisiae deletion strains, growth OD
# [1] = locus YAL013W, strain DEP1, stronger effect = lower value
# [2] = locus YDL101C, strain DUN1, stronger effect = lower value
# [3] = locus YDR150W, strain NUM1, stronger effect = lower value
# [4] = locus YHR030C, strain SLT2, stronger effect = lower value
# [5] = locus YJR075W, strain HOC1, stronger effect = lower value
# [6] = locus YMR263W, strain SAP30, stronger effect = lower value
# [7] = locus YNL153C, strain GIM3, stronger effect = lower value
smiles,measurement,setting,value
COc1ccc(NC(=O)C(C)c2ccc(CC(C)C)cc2)cc1 (configuration not stated),normalized growth,[1],0.976
same,normalized growth,"locus YBR229C, strain ROT2, stronger effect = lower value",0.897 (active)
same,normalized growth,"locus YCL061C, strain MRC1, stronger effect = lower value",0.848 (active)
same,normalized growth,[2],0.956
same,normalized growth,"locus YDL134C, strain PPH21, stronger effect = lower value",0.965
same,normalized growth,[3],0.91
same,normalized growth,"locus YEL061C, strain CIN8, stronger effect = lower value",0.943
same,normalized growth,"locus YGR078C, strain PAC10, stronger effect = lower value",0.886 (active)
same,normalized growth,[4],0.916
same,normalized growth,"locus YHR087W, strain rtc3, stronger effect = lower value",0.824 (active)
same,normalized growth,"locus YJR043C, strain POL32, stronger effect = lower value",0.907 (active)
same,normalized growth,[5],0.804 (active)
same,normalized growth,"locus YKL190W, strain CNB1, stronger effect = lower value",0.914 (active)
same,normalized growth,"locus YLR039C, strain RIC1, stronger effect = lower value",0.527 (active)
same,normalized growth,"locus YLR058C, strain SHM2 (second series), stronger effect = lower value",0.974
same,normalized growth,"locus YLR085C, strain ARP6, stronger effect = lower value",0.878
same,normalized growth,"locus YLR262C, strain YPT6, stronger effect = lower value",0.46 (active)
same,normalized growth,"locus YML094W, strain GIM5, stronger effect = lower value",0.903
same,normalized growth,"locus YMR219W, strain ESC1, stronger effect = lower value",0.94 (active)
same,normalized growth,[6],0.963
same,normalized growth,"locus YMR307W, strain GAS1, stronger effect = lower value",0.774
same,normalized growth,[7],0.932
same,normalized growth,"locus YNL298W, strain CLA4 (second series), stronger effect = lower value",0.937
same,normalized growth,"locus YNL322C, strain KRE1, stronger effect = lower value",0.967
same,normalized growth,"locus YNR030W, strain Alg12, stronger effect = lower value",0.872 (active)
same,normalized growth,"locus YPL055C, strain LGE1, stronger effect = lower value",0.838
same,normalized growth,"locus YPL241C, strain CIN2, stronger effect = lower value",0.858 (active)
same,normalized growth,"locus YPR135W, strain CTF4, stronger effect = lower value",0.855
CN1C2CCC1CC(NC(=O)c1nn(C)c3ccccc13)C2 (configuration not stated),normalized growth,[1],1.02
same,normalized growth,"locus YAL040C, strain CLN3, stronger effect = lower value",1.01
same,normalized growth,"locus YCL061C, strain MRC1 (second series), stronger effect = lower value",1.01
same,normalized growth,[3],1
same,normalized growth,"locus YDR363W, strain ESC2, stronger effect = lower value",1
same,normalized growth,"locus YER002W, strain NOP16, stronger effect = lower value",0.992
same,normalized growth,[5],1.01
same,normalized growth,[6],0.999
same,normalized growth,"locus YNL128W, strain TEP1, stronger effect = lower value",0.987
same,normalized growth,[7],0.999
same,normalized growth,"locus YNL175C, strain NOP13, stronger effect = lower value",1.01
same,normalized growth,"locus YNL197C, strain WHI3, stronger effect = lower value",1.01
same,normalized growth,"locus YNL224C, strain SQS1, stronger effect = lower value",1
same,normalized growth,"locus YOR083W, strain WHI5 (second series), stronger effect = lower value",1.02
CC(C)Cc1ccc(C(C)C(=O)Nc2nn(C)c3ccccc23)cc1 (configuration not stated),normalized growth,"locus YAR019C, strain CDC15, stronger effect = lower value",0.993
same,normalized growth,"locus YBL105C, strain PKC1, stronger effect = lower value",0.986
same,normalized growth,"locus YBR135W, strain CKS1, stronger effect = lower value",0.974
same,normalized growth,"locus YBR136W, strain MEC1, stronger effect = lower value",0.99
same,normalized growth,"locus YBR160W, strain CDC28, stronger effect = lower value",0.984
same,normalized growth,"locus YDL017W, strain CDC7, stronger effect = lower value",0.967
same,normalized growth,"locus YDL028C, strain MPS1, stronger effect = lower value",0.997
same,normalized growth,[2],0.993
same,normalized growth,"locus YDL108W, strain KIN28, stronger effect = lower value",0.992
same,normalized growth,"locus YDL132W, strain cdc53, stronger effect = lower value",0.998
same,normalized growth,"locus YDL214C, strain PRR2, stronger effect = lower value",0.931
same,normalized growth,"locus YDR054C, strain cdc34, stronger effect = lower value",0.968
same,normalized growth,"locus YDR226W, strain ADK1, stronger effect = lower value",0.991
same,normalized growth,"locus YDR477W, strain SNF1, stronger effect = lower value",0.932
same,normalized growth,"locus YER123W, strain YCK3, stronger effect = lower value",0.922
same,normalized growth,"locus YER133W, strain GLC7, stronger effect = lower value",0.945
same,normalized growth,"locus YFL009W, strain cdc4, stronger effect = lower value",0.985
same,normalized growth,"locus YFL029C, strain CAK1, stronger effect = lower value",0.994
same,normalized growth,"locus YFR003C, strain YPI1, stronger effect = lower value",0.993
same,normalized growth,"locus YFR019W, strain FAB1, stronger effect = lower value",0.962
same,normalized growth,"locus YFR028C, strain CDC14, stronger effect = lower value",0.988
same,normalized growth,"locus YGR040W, strain KSS1, stronger effect = lower value",0.915
same,normalized growth,"locus YGR052W, strain FMP48, stronger effect = lower value",0.983
same,normalized growth,"locus YGR092W, strain DBF2, stronger effect = lower value",0.931
same,normalized growth,[4],0.944
same,normalized growth,"locus YHR079C, strain IRE1, stronger effect = lower value",0.945
same,normalized growth,"locus YHR082C, strain KSP1, stronger effect = lower value",0.94
same,normalized growth,"locus YHR205W, strain SCH9, stronger effect = lower value",0.909
same,normalized growth,"locus YIL147C, strain SLN1, stronger effect = lower value",0.989
same,normalized growth,"locus YJL095W, strain BCK1, stronger effect = lower value",0.965
same,normalized growth,"locus YJL128C, strain PBS2, stronger effect = lower value",0.948
same,normalized growth,"locus YJL157C, strain FAR1, stronger effect = lower value",0.942
same,normalized growth,"locus YJR016C, strain ILV3, stronger effect = lower value",0.99
same,normalized growth,"locus YJR066W, strain TOR1 (second series), stronger effect = lower value",0.902
same,normalized growth,"locus YJR066W, strain TOR1, stronger effect = lower value",0.982
same,normalized growth,"locus YKL048C, strain ELM1, stronger effect = lower value",0.965
same,normalized growth,"locus YKL067W, strain YNK1, stronger effect = lower value",0.939
same,normalized growth,"locus YKL101W, strain HSL1, stronger effect = lower value",0.933
same,normalized growth,"locus YKL193C, strain SDS22, stronger effect = lower value",0.975
same,normalized growth,"locus YKL203C, strain TOR2, stronger effect = lower value",0.981
same,normalized growth,"locus YLR113W, strain HOG1, stronger effect = lower value",0.855 (active)
same,normalized growth,"locus YLR133W, strain CKI1, stronger effect = lower value",0.93
same,normalized growth,"locus YLR403W, strain SFP1, stronger effect = lower value",0.772
same,normalized growth,"locus YML070W, strain DAK1, stronger effect = lower value",0.918
same,normalized growth,"locus YMR001C, strain CDC5, stronger effect = lower value",0.973
same,normalized growth,"locus YMR205C, strain PFK2 (second series), stronger effect = lower value",0.928
same,normalized growth,"locus YMR277W, strain FCP1, stronger effect = lower value",0.975
same,normalized growth,"locus YNL006W, strain LST8, stronger effect = lower value",0.993
same,normalized growth,"locus YNL020C, strain ARK1, stronger effect = lower value",0.935
same,normalized growth,"locus YNL161W, strain CBK1, stronger effect = lower value",0.991
same,normalized growth,"locus YNL183C, strain NPR1, stronger effect = lower value",0.927
same,normalized growth,"locus YNL207W, strain RIO2, stronger effect = lower value",0.976
same,normalized growth,"locus YNL222W, strain SSU72, stronger effect = lower value",0.99
same,normalized growth,"locus YNL307C, strain MCK1 (second series), stronger effect = lower value",0.944
same,normalized growth,"locus YOL078W, strain AVO1, stronger effect = lower value",0.987
same,normalized growth,"locus YOL136C, strain PFK27, stronger effect = lower value",0.916
same,normalized growth,"locus YOR061W, strain CKA2, stronger effect = lower value",0.938
same,normalized growth,"locus YOR119C, strain RIO1, stronger effect = lower value",0.988
same,normalized growth,"locus YOR231W, strain MKK1, stronger effect = lower value",0.896
same,normalized growth,"locus YOR329C, strain SCD5, stronger effect = lower value",0.99
same,normalized growth,"locus YPL031C, strain PHO85, stronger effect = lower value",0.941
same,normalized growth,"locus YPL153C, strain RAD53, stronger effect = lower value",0.934
same,normalized growth,"locus YPL204W, strain HRR25, stronger effect = lower value",0.906
same,normalized growth,"locus YPL209C, strain IPL1, stronger effect = lower value",0.982
same,normalized growth,"locus YPL256C, strain CLN2, stronger effect = lower value",0.88
same,normalized growth,"locus YPR025C, strain CCL1, stronger effect = lower value",0.986
same,normalized growth,"locus YPR106W, strain ISR1, stronger effect = lower value",0.979
same,normalized growth,"locus YPR111W, strain DBF20, stronger effect = lower value",0.955
same,normalized growth,"strain NNK1, stronger effect = lower value",0.98
same,normalized growth,"strain TSCII, stronger effect = lower value",0.992
